# Results from PubChem BioAssay (Tox21).
# Inconclusive results are not listed. Unmarked numbers belong to inactive results. Calls come from the whole dose curve.
# Experiment: qHTS assay to identify small molecule agonists of the AP-1 signaling pathway (AID 1159526)
# Conditions: ME-180 (cervical carcinoma) AP-1-bla reporter, beta-lactamase FRET ratio, 5 h; series mostly up to 76.8 µM; activation: at the top concentration
# % is set by controls: 0 for no effect and ±100 for the full control effect.
row,Structure (SMILES),activation
1,CC(=O)OC1CCCCC1C(C)(C)C (configuration not stated),2.76%
2,O=C=NCC1CCCC(CN=C=O)C1 (configuration not stated),-4.96%
3,COS(=O)(=O)O,-4.85%
4,CC(C)NCC(O)c1ccc2ccccc2c1 (configuration not stated),6.46% [at 35.3 µM]
5,CCC(C(=O)OCCN1CCOC(c2ccccc2)C1C)c1ccccc1 (configuration not stated),8.67% [at 35.3 µM]
6,COc1nc(N)nc2nc[nH]c12,1.92%
7,CC1(C)[C@H]2CC[C@](C)(C2)[C@H]1O,3.91%
8,O=C1CCCCO1,-3.83%
9,CCCCOC(=O)[C@H](C)O,-5.91%
10,CCc1occc(=O)c1O,-1.21%
11,Nc1nnnn1-c1ccccc1,-2.34% [at 35.3 µM]
12,Cc1ccc2c(c1)C(=O)c1ccccc1C2=O,-4.45%
13,NCc1ccc(S(N)(=O)=O)cc1,-1.55% [at 35.3 µM]
14,COc1cc(/C=C/C(N)=O)cc(OC)c1OC,-3.83% [at 35.3 µM]
15,CN(C)CCOC(=O)C(c1ccccc1)C1(O)CCCC1 (configuration not stated),1.67% [at 35.3 µM]
16,Cn1c(=O)c2[nH]c(Br)nc2n(C)c1=O,-1.98% [at 35.3 µM]
17,C=CC/C=C/C,-0.179%
18,C=CC(=O)CCCCC,-1.41%
19,CN(C)C(C)(C)CO,0.0901%

row,Structure (SMILES),activation
1,O=C(CN1CCNCC1)NC1CCCCC1,6.45% [at 35.3 µM]
2,CCCCCCCCCCOC(C)=O,-2.32%
3,CC(=O)OCC(=O)Nc1cc(C#N)cc(NC(=O)COC(C)=O)c1Cl,-6.79% [at 35.3 µM]
4,CC1(C)Cc2cccc(N)c2O1,-0.592%
5,Cc1ccccc1C(N)=O,3%
6,Fc1ccccc1,-1.15%
7,CCC(C)C(=O)OCCc1ccccc1 (configuration not stated),0.719%
8,CSc1cnccn1,-4.74%
9,CCCCCCCCCOC(=O)c1ccccc1C(=O)OCCCCCCCCC,-1.93%
10,CCn1cc(C(=O)O)c(=O)c2cnc(N3CCCC3)nc21,-6.77% [at 6.97 µM]
11,CC12CCC(C1)C(C)(C)C2O (configuration not stated),-1.39%
12,COc1ccc(CCO)cc1,-1.37%
13,CC(C)Cn1cnc2c1c(=O)n(C)c(=O)n2C,-0.518% [at 35.3 µM]
14,CCN(CC)CCN,-5.14% [at 35.3 µM]
15,C=CCCCCCCCC,1.32%
16,OCC1(CO)COCOC1,0.232%
17,CC(C)[C@H]1CC[C@H](C)C[C@@H]1O,3.42%
18,O=NN(CCCl)C(=O)NC1CCCCC1,-5.09% [at 35.3 µM]
